High-throughput results (PubChem)
Luciferase inh: firefly luciferase inhibition; purified firefly luciferase, luminescence, 8 min; AID 411; Potency, µM (top dose mostly 57.1 µM), for inactives: at the top dose activity change, negative = inhibition, hits mostly inhibitors; hit rate 2.2% among 72,000; also: nearly all actives have a fitted effect of over 40% in size
Target sequence (P08659 whole entry, looked up): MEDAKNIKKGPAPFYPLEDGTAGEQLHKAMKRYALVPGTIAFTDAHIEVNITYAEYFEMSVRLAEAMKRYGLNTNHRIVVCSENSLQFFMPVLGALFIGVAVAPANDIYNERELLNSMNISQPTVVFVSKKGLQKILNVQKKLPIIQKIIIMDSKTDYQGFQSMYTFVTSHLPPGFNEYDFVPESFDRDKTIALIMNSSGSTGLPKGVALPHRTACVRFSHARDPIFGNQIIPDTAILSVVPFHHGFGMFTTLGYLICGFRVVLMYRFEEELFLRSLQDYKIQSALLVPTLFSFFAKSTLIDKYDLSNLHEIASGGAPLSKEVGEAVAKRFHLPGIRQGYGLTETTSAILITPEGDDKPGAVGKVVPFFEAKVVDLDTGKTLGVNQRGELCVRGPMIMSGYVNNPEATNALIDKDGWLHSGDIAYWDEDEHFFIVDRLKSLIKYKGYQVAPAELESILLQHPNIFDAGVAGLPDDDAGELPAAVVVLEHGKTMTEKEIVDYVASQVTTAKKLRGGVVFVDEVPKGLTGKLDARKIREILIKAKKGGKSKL
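Titration-based qHTS; buffer 50 mM imidazole pH 7.2, 50 mM KCl, 7 mM MgCl2, 10 uM ATP, 0.01% Tween 20, 0.05% BSA; luciferase/luciferin detector mix added after compound; 8 min, ambient; luminescence.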
p53ts 39C tox: p53ts cell cytotoxicity, nonpermissive temperature | H1299-p53A138V viability at 39C, ATP luminescence, 24 h | Potency, µM (top dose mostly 46.1 µM), for the others: top-dose activity change, negative = cell killing, actives largely listed as cytotoxic | hit rate 1.5% among 130,000; also: nearly all actives have a fitted effect of over 55% in size
p53ts 32C kill: cytotoxicity in p53ts cells at permissive temperature. Potency, µM (titrated, usually from 46.1 µM), without a hit: at the highest dose activity change, negative = cytotoxicity, hits mostly cytotoxic. H1299-p53A138V at 32C, ATP luminescence viability, 24 h. hit rate 0.93% among 130,000. AID 924;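 also: 0% = DMSO and -100% = full killing by reference compound; nearly all actives have a fitted effect of over 55% in size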
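Cells: H1299 p53ts (A138V), 600/well, pre-incubated 16–30 h at 37C. Cpd up to 46 uM, 24 h, 32C. Readout: ATPlite luminescence, 20 min RT. Normalization: DMSO vs tamoxifen 100 uM. AC50 by Hill equation.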
* = called active by the depositor; [ ] = dose if it differs, or a comment. Rows were chosen to be rich in hits. Some 2.6% of all compounds tested hit in one or more screens of this group. Calls follow the shape of the dose curve; as a rule, active = well fitted curve in the direction sought with a large enough effect; inconclusive = small, poorly fitted or top-dose-only effect, or another doubt; inactive = no such curve, though single readings can be large; an effect the other way counts as inactive or inconclusive. Unless noted, % is scaled to controls: 0 for no effect and ±100 for the full control effect; potency is read from the fitted curve at half-maximal effect.

For N#Cc1cc2cc3c(cc2nc1N1CCCCC1)OCCO3 the results were Luciferase inh 12.6µM*, p53ts 39C tox -16.5% and p53ts 32C kill -15.7%.
Screening CCCCN(CC)S(=O)(=O)c1ccc(C(=O)Nc2nnc(-c3cccs3)o2)cc1 returned Luciferase inh 0.9%, p53ts 39C tox 12.6µM* and p53ts 32C kill inconclusive.
Screening Cc1c(N=Cc2ccc(Cl)o2)c(=O)n(-c2ccccc2)n1C returned Luciferase inh 1.1%, p53ts 39C tox -8.4% and p53ts 32C kill 2.4%.
Screening CCOC(=O)c1ccccc1NC(=O)c1ccc2c(Cl)c3c(nc2c1)CCC3 returned p53ts 39C tox inconclusive and p53ts 32C kill -26.8%.
For Cc1cccc2c1-c1sc(C(=O)NCc3ccc(Cl)cc3)cc1CO2 the results were p53ts 39C tox inconclusive and p53ts 32C kill -19.6%.
COc1ccc(Cl)cc1NC(=O)C1CCN(S(=O)(=O)c2ccc3c(c2)CCCN3C(=O)C2CCC2)CC1 was read as p53ts 39C tox -4.9% and p53ts 32C kill -1.4%.
`OC[C@H]1O[C@@H](n2cnc3c(NCCc4ccccc4)ncnc32)[C@H](O)[C@H]1O` gave p53ts 39C tox -12.1% and p53ts 32C kill 11.3%.
For CN(c1ccccc1)S(=O)(=O)c1nnc(NC(=O)c2ccccc2)s1 the results were p53ts 39C tox -17.3% and p53ts 32C kill -23.1%.
Screening Cc1c(N=CC=Nc2c(C)n(C)n(-c3ccccc3)c2=O)c(=O)n(-c2ccccc2)n1C returned Luciferase inh 2.7%, p53ts 39C tox -1.4% and p53ts 32C kill -1.7%.
CCc1ccccc1NC(=O)c1ccc2nc(C(C)C)oc2c1 was read as p53ts 39C tox -3.3% and p53ts 32C kill 18.6%.
For Clc1cccc(-n2ncc3c(N4CCCCCC4)ncnc32)c1 the results were p53ts 39C tox 12.6µM* and p53ts 32C kill inconclusive.
Screening Cc1ccc(CNc2ccc3c(c2)ncn3C)cc1 returned Luciferase inh -16.3%, p53ts 39C tox -0.5% and p53ts 32C kill -17.8%.
For Cc1ccc(C(C)C)c(OCC(=O)Nc2cc(-c3nc4ccccc4[nH]3)ccc2C)c1 the results were p53ts 39C tox 10µM* and p53ts 32C kill inconclusive.
For Cc1ccc(CNC(=O)c2ccc(Cn3c(=O)c4ccccc4n(CC(=O)Nc4c(C)cc(C)cc4C)c3=O)cc2)cc1 the results were p53ts 39C tox -29.2% and p53ts 32C kill 15.8µM*.
`COc1ccc2c(=O)c(CC(=O)O)coc2c1` gave p53ts 39C tox -4.0% and p53ts 32C kill -14.8%.
`COc1ccc(NC(=O)c2ccc3c(SCC(=O)O)c4c(nc3c2)CCCC4)cc1OC` gave p53ts 39C tox -5.9% and p53ts 32C kill 8.2%.
`CCOc1ccc(NC(=O)c2oc3ccccc3c2NC(=O)c2ccc(OC)cc2OC)cc1` gave p53ts 39C tox 22.9% and p53ts 32C kill -1.0%.
Cc1cccc(OC(=O)c2nc(SCc3ccccc3F)ncc2Cl)c1 was read as p53ts 39C tox 15.8% and p53ts 32C kill -3.4%.
For Cc1ccc(NC(=O)Cn2c(-c3ccc4c(c3)OCO4)cn(-c3ccccc3)c2=O)cc1 the results were p53ts 39C tox -2.8% and p53ts 32C kill -12.8%.
CCCCCCCC/C=C\CCCCCCCC(=O)NCCc1ccc(O)c(O)c1 was read as Luciferase inh -5.5%, p53ts 39C tox 12.6µM* and p53ts 32C kill inconclusive.
Screening Cn1c(C(=O)NCc2cccs2)cc2c(=O)n(C)c3ccccc3c21 returned Luciferase inh 1.1%, p53ts 39C tox -4.4% and p53ts 32C kill 0.2%.
Screening CC(C)c1ccc(NC(=O)c2cccnc2)cc1 returned Luciferase inh 15.8µM*, p53ts 39C tox -27.8% and p53ts 32C kill inconclusive.
`CCn1c(C(=O)N2CCC(C(=O)N3CCN(c4cc(C)ccc4C)CC3)CC2)cc2sccc21` gave p53ts 39C tox -23.0% and p53ts 32C kill 5.0%.
COc1ccc(OCC(=O)Nc2cccc(OC)c2)cc1 was read as Luciferase inh -14.7%, p53ts 39C tox -6.4% and p53ts 32C kill -11.4%.
Cc1nc2sccn2c1-c1nc(-c2cc3ccccc3o2)cs1 was read as Luciferase inh -13.8%, p53ts 39C tox inconclusive and p53ts 32C kill -24.4%.
Screening COc1ccc(C(=O)/C=C/Nc2ccc(S(=O)(=O)Nc3ncccn3)cc2)cc1 returned p53ts 39C tox -1.1% and p53ts 32C kill -11.3%.
For CN(C)c1ccc(N/C=C/C(=O)c2ccccc2)cc1 the results were Luciferase inh 0.316µM*, p53ts 39C tox 12.6µM* and p53ts 32C kill 5.01µM*.
For CCc1ccc(S(=O)(=O)Nc2ccc3[nH]c(=O)sc3c2)cc1 the results were p53ts 39C tox -10.8% and p53ts 32C kill -14.4%.
